Source: PubChem BioAssay AID1159580 (chemical genetic matrix, 2015)
About 2,000 (36%) of roughly 5,500 compounds were called active. Another 18% or so got no clear call; they are omitted. Cut-off read from the data, not from the text of the source: active = normalized growth mostly below about 0.91 (no sharp cut-off); inconclusive = no clear call, values can overlap the other calls; inactive = mostly above about 0.92. This is one part of the list.

Experiment: chemical genetic growth profiling, strain panel (AID 1159580);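 note: tested at 20 µM; growth read once vehicle control cultures reached saturation at 30 °C; 1 = growth at the plate median or of vehicle wells; lower values mean less growth of the strain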
Conditions: growth OD

Measured: normalized growth

CC1(C)O[C@@H]2CC3C4C[C@H](F)C5=CC(=O)C=CC5(C)C4C(O)CC3(C)[C@]2(C(=O)CO)O1 (some centres undefined)
inactive: S. cerevisiae deletion strains, locus YKL009W, strain mrt4, active compounds read low 0.996 | S. cerevisiae deletion strains, locus YKL068W, active compounds read low 0.992 | S. cerevisiae deletion strains, locus YKL085W, strain MDH1 (second series), active compounds read low 1.01 | S. cerevisiae deletion strains, locus YKL085W, strain MDH1, active compounds read low 1.01 | S. cerevisiae deletion strains, locus YKL160W, strain elf1, active compounds read low 0.967 | S. cerevisiae deletion strains, locus YKL190W, strain CNB1, active compounds read low 1.01 | S. cerevisiae deletion strains, locus YKR001C, strain vps1, active compounds read low 1.01 | S. cerevisiae deletion strains, locus YKR026C, strain gcn3, active compounds read low 0.988 | S. cerevisiae deletion strains, locus YKR091W, strain srl3, active compounds read low 0.985 | S. cerevisiae deletion strains, locus YLL001W, strain dnm1, active compounds read low 0.978 | S. cerevisiae deletion strains, locus YLL026W, active compounds read low 1.02 | S. cerevisiae deletion strains, locus YLL041C, strain sdh2, active compounds read low 0.981 | S. cerevisiae deletion strains, locus YLR027C, strain aat2, active compounds read low 0.992 | S. cerevisiae deletion strains, locus YLR039C, strain RIC1, active compounds read low 0.995 | S. cerevisiae deletion strains, locus YLR058C, strain SHM2, active compounds read low 1.02 | S. cerevisiae deletion strains, locus YLR102C, strain apc9, active compounds read low 0.981 | S. cerevisiae deletion strains, locus YLR113W, strain HOG1, active compounds read low 1.04 | S. cerevisiae deletion strains, locus YLR221C, strain rsa3, active compounds read low 1.02 | S. cerevisiae deletion strains, locus YLR258W, strain gsy2, active compounds read low 0.984 | S. cerevisiae deletion strains, locus YLR262C, strain YPT6 (second series), active compounds read low 0.969 | S. cerevisiae deletion strains, locus YLR262C, strain YPT6, active compounds read low 1 | S. cerevisiae deletion strains, locus YLR268W, strain sec22, active compounds read low 1.01 | S. cerevisiae deletion strains, locus YLR320W, strain mms22, active compounds read low 0.981 | S. cerevisiae deletion strains, locus YLR330W, strain CHS5, active compounds read low 1.02 | S. cerevisiae deletion strains, locus YLR342W, strain FKS1 (second series), active compounds read low 1 | S. cerevisiae deletion strains, locus YLR342W, strain FKS1, active compounds read low 0.978 | S. cerevisiae deletion strains, locus YLR357W, strain rsc2, active compounds read low 0.933 | S. cerevisiae deletion strains, locus YLR370C, strain arc18, active compounds read low 0.981 | S. cerevisiae deletion strains, locus YLR371W, strain rom2, active compounds read low 0.988 | S. cerevisiae deletion strains, locus YLR384C, strain iki3, active compounds read low 0.992 | S. cerevisiae deletion strains, locus YLR418C, strain cdc73, active compounds read low 0.977 | S. cerevisiae deletion strains, locus YML016C, strain PPZ1, active compounds read low 1.02 | S. cerevisiae deletion strains, locus YML032C, strain rad52, active compounds read low 0.979 | S. cerevisiae deletion strains, locus YML120C, strain ndi1, active compounds read low 1 | S. cerevisiae deletion strains, locus YML124C, strain tub3, active compounds read low 0.992 | S. cerevisiae deletion strains, locus YMR058W, strain fet3, active compounds read low 1.01 | S. cerevisiae deletion strains, locus YMR078C, strain ctf18, active compounds read low 1 | S. cerevisiae deletion strains, locus YMR125W, strain sto1, active compounds read low 0.979 | S. cerevisiae deletion strains, locus YMR129W, active compounds read low 1.01 | S. cerevisiae deletion strains, locus YMR205C, strain PFK2, active compounds read low 0.981 | S. cerevisiae deletion strains, locus YMR223W, strain ubp8, active compounds read low 0.996 | S. cerevisiae deletion strains, locus YMR231W, strain pep5, active compounds read low 0.978 | S. cerevisiae deletion strains, locus YMR263W, strain SAP30, active compounds read low 1.02 | S. cerevisiae deletion strains, locus YMR307W, strain GAS1, active compounds read low 1.07 | S. cerevisiae deletion strains, locus YNL067W, strain RPL9B, active compounds read low 1.03 | S. cerevisiae deletion strains, locus YNL071W, strain lat1, active compounds read low 0.987 | S. cerevisiae deletion strains, locus YNL153C, strain GIM3, active compounds read low 1.03 | S. cerevisiae deletion strains, locus YNL183C, strain NPR1, active compounds read low 0.953 | S. cerevisiae deletion strains, locus YNL209W, strain ssb2, active compounds read low 0.974 | S. cerevisiae deletion strains, locus YNL233W, strain BNI4, active compounds read low 1.02 | S. cerevisiae deletion strains, locus YNL248C, strain rpa49, active compounds read low 0.927 | S. cerevisiae deletion strains, locus YNL250W, strain rad50, active compounds read low 0.993 | S. cerevisiae deletion strains, locus YNL271C, strain bni1, active compounds read low 0.97 | S. cerevisiae deletion strains, locus YNL298W, strain CLA4, active compounds read low 0.988 | S. cerevisiae deletion strains, locus YNL307C, strain MCK1, active compounds read low 0.98 | S. cerevisiae deletion strains, locus YNL322C, strain KRE1 (second series), active compounds read low 0.963 | S. cerevisiae deletion strains, locus YNL322C, strain KRE1, active compounds read low 1.01 | S. cerevisiae deletion strains, locus YNR049C, strain mso1, active compounds read low 0.974 | S. cerevisiae deletion strains, locus YNR052C, strain pop2, active compounds read low 0.993 | S. cerevisiae deletion strains, locus YOL006C, strain TOP1, active compounds read low 1.01 | S. cerevisiae deletion strains, locus YOL012C, strain htz1 0.907 | S. cerevisiae deletion strains, locus YOL147C, strain pex11, active compounds read low 0.992 | S. cerevisiae deletion strains, locus YOR001W, strain rrp6, active compounds read low 1.01 | S. cerevisiae deletion strains, locus YOR061W, strain CKA2, active compounds read low 1.02 | S. cerevisiae deletion strains, locus YOR069W, strain VPS5, active compounds read low 1.01 | S. cerevisiae deletion strains, locus YOR070C, strain gyp1, active compounds read low 0.984 | S. cerevisiae deletion strains, locus YOR080W, strain dia2, active compounds read low 0.977 | S. cerevisiae deletion strains, locus YOR083W, strain WHI5, active compounds read low 0.918 | S. cerevisiae deletion strains, locus YOR106W, strain vam3, active compounds read low 0.976 | S. cerevisiae deletion strains, locus YOR136W, strain idh2, active compounds read low 0.994 | S. cerevisiae deletion strains, locus YOR144C, strain elg1, active compounds read low 0.984 | S. cerevisiae deletion strains, locus YOR184W, strain ser1, active compounds read low 0.982 | S. cerevisiae deletion strains, locus YOR231W, strain MKK1, active compounds read low 1.02 | S. cerevisiae deletion strains, locus YOR265W, strain rbl2, active compounds read low 1.01 | S. cerevisiae deletion strains, locus YOR270C, strain vph1, active compounds read low 0.955 | S. cerevisiae deletion strains, locus YOR290C, strain snf2, active compounds read low 0.964 | S. cerevisiae deletion strains, locus YOR316C, strain cot1, active compounds read low 0.983 | S. cerevisiae deletion strains, locus YPL051W, strain arl3, active compounds read low 0.981 | S. cerevisiae deletion strains, locus YPL055C, strain LGE1, active compounds read low 1.04 | S. cerevisiae deletion strains, locus YPL078C, strain atp4, active compounds read low 0.977 | S. cerevisiae deletion strains, locus YPL106C, strain sse1, active compounds read low 0.95 | S. cerevisiae deletion strains, locus YPL240C, strain hsp82, active compounds read low 0.992 | S. cerevisiae deletion strains, locus YPL256C, strain CLN2, active compounds read low 1.03 | S. cerevisiae deletion strains, locus YPR119W, strain clb2, active compounds read low 0.987 | S. cerevisiae deletion strains, locus YPR141C, strain kar3, active compounds read low 0.996 | S. cerevisiae deletion strains, locus YPR163C, strain tif3, active compounds read low 0.988 | S. cerevisiae deletion strains, locus YPR167C, strain met16, active compounds read low 0.987 | S. cerevisiae deletion strains, strain wtn01, active compounds read low 0.984 | S. cerevisiae strains, strain wild type, active compounds read low 1.02
